Measured values as given in ChEMBL document CHEMBL4513152, “CO-ADD screening of Yantai University (China) compounds”.
Potency and affinity values are given separately.

Key:
Staphylococcus aureus = conditions: Concentration 32 ug.mL-1; ASSAY_TEST Inhibition of Bacterial Growth; detection method Absorption (OD600); MEDIA CAMHB; plate type 384well; NBS; CORNING #3640; time 18 hr
Escherichia coli = conditions: Concentration 32 ug.mL-1; ASSAY_TEST Inhibition of Bacterial Growth; detection method Absorption (OD600); MEDIA CAMHB; plate type 384well; NBS; CORNING #3640; time 18 hr

Row | SMILES | Inhibition (Staphylococcus aureus) | Inhibition (Escherichia coli)
1 | CC(=O)O[C@H]1C[C@@]2(C)C(C[C@@H](O)C3[C@@]4(C)CC[C@@H](O)[C@@H](C)C4CC[C@@]32C)/C1=C(\CCC=C(C)C)C(=O)OCc1ccccc1 (stereo partly specified) | 36.65% | -11.95%
2 | CC(=O)O[C@H]1C[C@@]2(C)C(C[C@@H](O)C3[C@@]4(C)CC[C@@H](OC(=O)C(C)N)[C@@H](C)C4CC[C@@]32C)/C1=C(\CCC=C(C)C)C(=O)OCc1ccccc1 (stereo partly specified) | 32.79% | -12.12%
3 | CC(=O)O[C@H]1C[C@@]2(C)C(CC(=O)C3[C@@]4(C)CC[C@@H](OC(=O)CCCCCO[N+](=O)[O-])[C@@H](C)C4CC[C@@]32C)/C1=C(\CCC=C(C)C)C(=O)OCc1ccccc1 (stereo partly specified) | 5.71% | -2.8%
4 | CC(=O)O[C@H]1C[C@@]2(C)C(C[C@@H](O)C3[C@@]4(C)CC[C@@H](OC(=O)c5ccccc5C(=O)OCCc5ccc(OCCO[N+](=O)[O-])cc5)[C@@H](C)C4CC[C@@]32C)/C1=C(\CCC=C(C)C)C(=O)OCc1ccccc1 (stereo partly specified) | 8.23% | 0.28%
5 | CC(=O)O[C@H]1C[C@@]2(C)C(C[C@@H](O)C3[C@@]4(C)CC[C@@H](OC(=O)CCC(=O)OCCc5ccc(OCCO[N+](=O)[O-])cc5)[C@@H](C)C4CC[C@@]32C)/C1=C(\CCC=C(C)C)C(=O)OCc1ccccc1 (stereo partly specified) | -0.26% | -8.83%
6 | CC(=O)O[C@H]1C[C@@]2(C)C(C[C@@H](O)C3[C@@]4(C)CC[C@@H](O)[C@@H](C)C4CC[C@@]32C)/C1=C(\CCC=C(C)C)C(=O)On1nnc2ccccc21 (stereo partly specified) | 73.87% | -6.08%
7 | CC(=O)O[C@H]1C[C@@]2(C)C(C[C@@H](O)C3[C@@]4(C)CC[C@@H](OC(=O)c5ccccc5C(=O)Oc5ccc(CCO[N+](=O)[O-])cc5)[C@@H](C)C4CC[C@@]32C)/C1=C(\CCC=C(C)C)C(=O)OCc1ccccc1 (stereo partly specified) | -1.26% | -6.53%
8 | CC(=O)O[C@H]1C[C@@]2(C)C(C[C@@H](O)C3[C@@]4(C)CC[C@@H](OC(=O)CCCCO[N+](=O)[O-])[C@@H](C)C4CC[C@@]32C)/C1=C(\CCC=C(C)C)C(=O)OCc1ccccc1 (stereo partly specified) | 9.5% | -4.08%
9 | CC(=O)O[C@H]1C[C@@]2(C)C(C[C@@H](O)C3[C@@]4(C)CC[C@@H](OC(=O)CCCCCO[N+](=O)[O-])[C@@H](C)C4CC[C@@]32C)/C1=C(\CCC=C(C)C)C(=O)OCc1ccccc1 (stereo partly specified) | 6.22% | -6.82%
10 | CC(=O)O[C@H]1C[C@@]2(C)C(C[C@@H](O)C3[C@@]4(C)CC[C@@H](OC(=O)CCC(=O)Oc5ccc(CCO[N+](=O)[O-])cc5)[C@@H](C)C4CC[C@@]32C)/C1=C(\CCC=C(C)C)C(=O)OCc1ccccc1 (stereo partly specified) | -9.31% | -12.6%
11 | CC(=O)O[C@H]1C[C@@]2(C)C(C[C@@H](O)C3[C@@]4(C)CC[C@@H](OC(=O)c5ccccc5C(=O)Nc5ccc(N)cc5)[C@@H](C)C4CC[C@@]32C)/C1=C(\CCC=C(C)C)C(=O)OCc1ccccc1 (stereo partly specified) | 7.06% | 1.09%
12 | CC(=O)O[C@H]1C[C@@]2(C)C(C[C@@H](O)C3[C@@]4(C)CC[C@@H](OC(=O)c5ccccc5C(=O)Nc5cccc(N)c5)[C@@H](C)C4CC[C@@]32C)/C1=C(\CCC=C(C)C)C(=O)OCc1ccccc1 (stereo partly specified) | 1.65% | -0.14%
13 | CC(=O)O[C@H]1C[C@@]2(C)C(C[C@@H](O)C3[C@@]4(C)CC[C@@H](OC(=O)CCC(=O)O)[C@@H](C)C4CC[C@@]32C)/C1=C(\CCC=C(C)C)C(=O)OCc1ccccc1 (stereo partly specified) | 44.88% | 10.14%
